# Inconclusive results are not listed. Active and inactive are the calls of the source. Calls follow the shape of the full dose curve.
# Experiment: NSCLC 1 Cell Viability Secondary Assay for qHTS Assay for Epigenetic Modulator
# Details: NSCLC 1 cells viability, MTS absorbance, 4 days
# Source text: NIH Molecular Libraries Screening Centers Network [MLSCN] NIH Chemical Genomics Center [NCGC] MLSCN Grant: 1 X01 MH079860-01 Assay Provider: Elisabeth D. Martinez, University of Texas SW Medical Center NCGC Assay Overview: This secondary assay characterizes selected actives identified in the qHTS of the Locus Derepression (LDR) assay (PubChem AID 597). The LDR assay detects the derepression of a GFP reporter that is stably integrated in a region of the genome of murine c127i mammary cells that is presumably silenced. Compounds that cause derepression of the locus to express GFP are identified by enumerating GFP positive cells using a laser-scanning microplate cytometer. […] NSCLC 1 cell viability was measured using Cell Titer 96 AQueous One (Promega), an assay which detects the ability of metabolically active cells to reduce a tetrazolium salt substrate (MTS), into a soluble formazan product that can be measured by colorimetry.
# NCGC Assay Protocol Summary NSCLC 1 cells were plated in 96-well flat bottom tissue culture dishes (Corning) and grown overnight at 37 C and 5% CO2, then treated with compounds, incubated 4 days, and assayed for viability using the Cell Titer 96 AQueous One kit (Promega) according to the manufacturer's protocol. Absorbance at 490 nm and 650 nm (reference) was measured by a Spectra Max (Molecular Devices). […]
smiles,measurement,value
CN1CSC(=S)N(C)C1,outcome,inactive

# — PubChem BioAssay AID1036 (National Center for Advancing Translational Sciences (NCATS), 2008)
